Assay outcomes deposited in PubChem BioAssay by National Center for Advancing Translational Sciences (NCATS).
This is a sample that favours compounds with a hit; in the whole collection about 4% have one here.
D1 agonist: Allosteric Agonists of the Human D1 Dopamine Receptor: qHTS; HEK293 T-REx D1 cells, calcium flux, agonist mode; D(1A) dopamine receptor (Homo sapiens), P21728; activation, % at 2 µM; 360,000 compounds, 1% hits; also: 0% is about no effect
Target sequence (P21728 whole entry, looked up): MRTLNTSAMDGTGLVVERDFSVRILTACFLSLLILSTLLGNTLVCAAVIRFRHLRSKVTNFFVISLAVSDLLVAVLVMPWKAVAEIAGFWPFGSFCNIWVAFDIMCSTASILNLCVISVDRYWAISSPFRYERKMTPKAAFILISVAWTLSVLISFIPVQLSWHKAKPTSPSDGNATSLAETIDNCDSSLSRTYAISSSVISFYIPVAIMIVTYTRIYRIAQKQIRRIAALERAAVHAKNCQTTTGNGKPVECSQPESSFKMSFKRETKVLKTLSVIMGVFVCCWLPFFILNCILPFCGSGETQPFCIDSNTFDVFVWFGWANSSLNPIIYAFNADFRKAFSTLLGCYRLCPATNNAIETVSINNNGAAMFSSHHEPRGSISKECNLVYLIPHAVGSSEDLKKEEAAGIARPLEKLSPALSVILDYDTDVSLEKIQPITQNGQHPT
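Inducible HEK293 T-REx D1 cells, force-coupled to calcium signalling, were plated at 4000 cells/well with tetracycline and held overnight at 30 C. After no-wash calcium dye loading, compound-evoked calcium rise over 180 s flagged agonists.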
D1 antagonist: Antagonist of Human D 1 Dopamine Receptor: qHTS | HEK293 TREx D1 cells, calcium flux, dopamine EC80; stronger effect = lower value | activity change, negative = inhibition, % at 10 µM | 360,000 compounds, 3.2% hits | AID 504652, 2011; in the data active = activity change below about -30%; also: % is scaled to controls: 0 for no effect and ±100 for the full control effect
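After overnight tetracycline induction at 30 C, force-coupled D1 HEK293 cells took up a no-wash calcium dye at room temperature. Compounds were added and monitored 180 s, and the response to EC80 dopamine was then recorded.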
TRHR agonist: qHTS for Small Molecule Agonists and Allosteric Enhancers of Human TRH Receptor: Primary Screen for Agonists; Thyrotropin-releasing hormone receptor (Homo sapiens), P34981; TRHR cells, calcium flux fluo-8, FDSS agonist mode; activation, % at 2 µM; 360,000 compounds, 0.18% hits; also: 0% is about no effect
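TRHR-expressing cells loaded with fluo-8 calcium dye; 23 nL library compound pin-transferred, kinetic FDSS fluorescence (Ex 480/Em 530) recorded about 180 s for agonist-induced calcium release, before a 10 nM TRH EC20 addition for potentiator mode.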
GRP78 ERSR act: qHTS for Inducers of the Endoplasmic Reticulum Stress Response (ERSR) in Human Glioma: qHTS | U87-MG GRP78 promoter luciferase reporter, 16 h | 420,000 compounds, 0.02% hits | Potency, µM, without a hit: top-dose activation, most hits filed as activators | AID 602332, 2012; active = well fitted activation curve with a large enough effect; inconclusive = small, poorly fitted or top-dose-only effect; inactive = no such curve, though single readings can be large or run the other way; also: potency is read from the fitted curve at half-maximal effect; series mostly up to about 76 µM; % of control where 0% means no effect; nearly all actives have a fitted effect of over 35% in size
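ERSR induction read as luciferase luminescence (Bright-Glo, 10 min at room temperature) in stably transfected human U87-MG glioma cells exposed to compounds for 16 h, using GRP78 as sensor.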
TRHR PAM: qHTS for Small Molecule Agonists and Allosteric Enhancers of Human TRH Receptor: Primary Screen for Enhancers | enhancement, % at 2 µM | TRHR cells, fluo-8 calcium fluorescence, EC20 TRH enhancement | 360,000 compounds, 0.66% hits; in the data active = enhancement above about 30%; also: 0% is about no effect
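TRHR-expressing cells loaded with fluo-8 calcium dye were read kinetically (ex 480/em 530) during compound addition, then stimulated with an EC20 of TRH (10 nM final). Enhancement of the Gq-mediated intracellular calcium response was scored.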
D1 PAM: Potentiators of Human D1 Dopamine Receptor: qHTS; potentiation, % at 10 µM; 360,000 compounds, 0.036% hits; AID 504651, 2011; D(1A) dopamine receptor (Homo sapiens), P21728; HEK293 TREx D1 cells, calcium flux, dopamine EC20 potentiation; in the data active = potentiation above about 30%; also: 0% is about no effect
An asterisk follows results filed as active; ? = inconclusive; . = no result given; ! = a repeat was not active. Rule as the data show it, unless noted: active = activation above about 30%; inactive = the rest.

SMILES | D1 agonist | D1 antagonist | TRHR agonist | GRP78 ERSR act | TRHR PAM | D1 PAM
COc1cc(/C=C/C(=O)OCC(=O)Nc2ccc([N+](=O)[O-])cc2)ccc1O | 30.8* | -13.6 | 2.8 | -3.5% | -5.3 | -0.8
COc1ccc(S(=O)(=O)c2c(Nc3ccccc3F)sc(C(=O)c3cccc(OC)c3)c2N)cc1 | 80.0* | -0.1 | 5.2 | -0.4% | -4.2 | -1.2
CCN(CC)CCCNC(=O)CSc1nc(-c2ccc(F)cc2)cc(C(F)(F)F)n1 | 15.1 | -41.3* | 0.5 | -3.5% | 15.4 | -4.0
CCOC(=O)C1CCN(C(=O)CCc2ccc(S(=O)(=O)NC(C)C)cc2)CC1 | 1.3 | 12.8 | -0.3 | -4.7% | 1.9 | 1.9
O=C1C=C(NC(=O)Nc2ccc(Cl)c(Cl)c2)CCC1 | 12.9 | -54.3* | 1.0 | 0.9% | -7.0 | -9.3
CC(C)Oc1cccc(C(=O)NC(=S)Nc2cccnc2)c1 | 3.6 | -11.0 | -0.3 | -0.5% | 1.3 | -3.3
CC(C)(C)C(=O)Nc1ccc(Sc2ccc([N+](=O)[O-])cc2)cc1 | 7.0 | -33.7* | -0.8 | 2.5% | -1.8 | -10.3
COc1ccc(C(C)=O)cc1CSc1nnc(SCc2cc(C(C)=O)ccc2OC)s1 | 1.8 | -7.9 | 0.2 | 0.1% | 29.4 | -7.8
CCc1nc2ccc(C(=O)Nc3ccc4c(c3)OCC(=O)N4)cn2c1N(C)Cc1nccn1C | . | . | . | -3.5% | . | .
Cc1ccccc1C(=O)NC1CC2CCCC(C1)N2Cc1ccc(Cl)cc1 (configuration not stated) | 1.0 | -73.0* | 0.5 | -3.8% | -1.3 | -8.6
O=C(N/N=C/c1c[nH]c2ccc(Br)cc12)c1ccccn1 | -0.6 | -46.9* | -0.5 | 1.7% | -2.6 | -3.8
CNc1snc(C)c1C(=O)OC(C)C(=O)Nc1cccc(C)c1 (configuration not stated) | . | . | . | -7.1% | . | .
COC(=O)c1ccc(NC(=O)COC(=O)c2nc3nccc(C)n3n2)cc1 | 3.5 | -35.0* | 0.8 | 1.4% | 32.5* | -2.2
COc1ccc(NC(=O)CN(C)C(=O)c2ccccc2OC)cc1 | 1.2 | 1.6 | 0.7 | -1.5% | 35.3* | 2.8
CN1CCC(N(C)C(=S)Nc2ccc(SC(F)F)cc2)CC1 | 12.0 | -33.6* | 0.6 | -2.6% | -2.2 | -2.4
Cc1cccc(C(=O)OCc2cc(=O)n3nc(C4CC4)sc3n2)c1 | 8.1 | -30.7* | 0.5 | -1.7% | 9.0 | -6.5
CCC(=O)Nc1ccccc1-c1nc2ccccc2n(C(CC)C(=O)Nc2cccc(Cl)c2)c1=O (configuration not stated) | -1.4 | -21.3 | -0.5 | 1.2% | 9.8 | -2.6
CCOCc1nnc(NC(=O)c2cc(OC)cc(OC)c2)s1 | 0.4 | -3.5 | 0.0 | -3.6% | -5.2 | -6.8
O=C(O)c1ccccc1C(=O)Nc1ccc(Oc2cccc(C(F)(F)F)c2)nc1 | 0.9 | 9.3 | 0.3 | -0.8% | 1.7 | -1.1
OCCCNc1ncnc2c1cnn2-c1ccc(Cl)cc1 | 15.7 | -35.9* | -1.4 | -10.5% | 1.5 | -11.5
CO[C@H]1[C@@H](O)[C@H](N)[C@@H](O[C@H]2O[C@@H]([C@H](C)N)CC[C@H]2N)[C@H](O)[C@@H]1N(C)C(=O)CN | . | . | . | -3.6% | . | .
Cc1cccc(NC(=O)C23CCC(C)(/C(=N/O)C2)C3(C)C)c1 (configuration not stated) | 1.7 | 6.6 | 0.2 | -6.7% | 8.6 | -7.2
CCC(=O)OCc1c(C(F)(F)F)nn(C)c1Sc1ccc(Cl)cc1 | 18.6 | -33.1* | -0.9 | 5.2% | 3.7 | -1.8
C/C(=N\NC(=O)Cc1c[nH]c2ccccc12)c1ccc2ccccc2c1 | 8.3 | -29.3 | 0.2 | 4.7% | 5.8 | -7.8
N#C/C(=C\c1cccnc1)C(=O)Nc1ccc(Cl)cc1 | 7.4 | -31.0* | -0.6 | -0.8% | 2.8 | -3.4
SMILES | D1 agonist | D1 antagonist | TRHR agonist | GRP78 ERSR act | TRHR PAM | D1 PAM
Fc1ccc2nc(N3CCCC3)sc2c1 | -4.0 | -7.6 | -1.4 | -8.2% | 1.3 | 0.4
O=C(O)/C=C\C(=O)Nc1ccc(Oc2ccccc2)cc1 | -0.1 | -62.6* | -0.4 | -1.1% | 6.0 | -6.2
O=[N+]([O-])c1ccc2c(c1)CCN2 | . | . | . | -0.9% | . | .
CCCCn1c(-c2sccc2C)n[nH]c1=S | 2.3 | 3.9 | -0.8 | -0.9% | -1.2 | -0.8
CCc1cc(=O)oc2cc(OCC(=O)NCC3CCC(C(=O)O)CC3)ccc12 (configuration not stated) | 1.9 | -0.4 | 0.3 | 0.5% | 5.0 | 7.5
CC(C)(C)NS(=O)(=O)c1cccc(S(=O)(=O)c2cccc(S(=O)(=O)NC(C)(C)C)c2)c1 | 5.4 | -39.2* | 0.7 | -5.9% | -5.6 | -0.1
CCC(CC)C(=O)Nc1cccc(-c2cn3cccnc3n2)c1 | 2.6 | -33.8* | 0.0 | 0.5% | 4.5 | 4.2
C1CCN(c2nc3nonc3nc2N2CCCCC2)CC1 | 1.1 | 9.6 | -0.1 | -5.9% | -0.4 | -4.4
O=C(COC(=O)c1ccccc1NC(=O)c1ccco1)NCCC1=CCCCC1 | 11.6 | 9.7 | 0.2 | 11.6% | -12.8 | -2.0
COc1ccc(N(CC(=O)Nc2ccc(C)c(F)c2)S(=O)(=O)c2c(C)noc2C)cc1 | 7.4 | -9.2 | 0.8 | -3.5% | -4.6 | -2.6
Cc1ccc(N(CC(=O)NCCc2ccc(Cl)cc2)S(=O)(=O)c2c(C)noc2C)cc1 | 8.3 | -33.5*! | 0.0 | -7.3% | -10.7 | 4.0
COc1ccc(-c2cc(C(F)(F)F)nc(SCC(=O)Nc3ccc(C(C)=O)cc3)n2)cc1 | 0.6 | -44.1* | 0.4 | -4.6% | 11.7 | -4.8
CC(NC(=O)CCc1nnc(C2(c3ccc(Cl)cc3)CCC2)o1)C1CC1 (configuration not stated) | 1.5 | -3.7 | -1.5 | 0.9% | 0.3 | 2.4
S=c1[nH]nc(C23CC4CC(CC(C4)C2)C3)n1Cc1ccco1 | . | . | . | -2.7% | . | .
